This passage reports composite z-score and z-score results from PubChem BioAssay.

Molecules are shown by their SMILES. The source made the active and inactive calls.

Assay [1] is described as follows: small molecules captured by biotinylated probe aFSTL3 – biochemical, small-molecule microarray, fluorescence 635/667, stem cell growth factor project, primary screen (AID 1064).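 Note: measures binding of the biotinylated anti-FSTL3 antibody to printed compounds.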 Conditions: higher = more signal.
Assay [2] in a line: binders from COS7 lysate, DM2A8 probe, primary screen, torsin A project, cell lysate, small-molecule microarray, fluorescence 635/667 (AID 1065). Conditions: higher = more signal, COS7 lysate expressing mutant human TOR1A.
Assay [3] in a line: small molecules captured by biotinylated probe aFGF2 – biochemical, small-molecule microarray, fluorescence 635/667, stem cell growth factor project, primary screen (AID 1067).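 Note: measures binding of biotinylated aFGF2 protein to printed compounds on slides; z-score merges feature fluorescence and signal-to-noise across triplicate slides.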 Conditions: higher = more signal.
Assay [4] can be described thus: small molecules captured by biotinylated probe aFGF10 – biochemical, small-molecule microarray, fluorescence 635/667, stem cell growth factor project, primary screen (AID 1071).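 Note: score merges 667 nm spot intensity and signal to noise from triplicate slides.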 Conditions: higher = more signal.
The target in assay [5] is Neurogenic locus notch homolog protein 2 (Homo sapiens) (UniProt Q04721). Kind of assay: small molecules binding Notch2 protein – biochemical, small-molecule microarray, 635 nm fluorescence, stem cell growth factors, primary screen (AID 1073). Conditions: higher = more signal.
The target in assay [6] is Pro-neuregulin-1, membrane-bound isoform (Homo sapiens) (UniProt Q02297). Kind of assay: small molecules binding neuregulin-1 protein – biochemical, small-molecule microarray, fluorescence 635/667, psychiatric disease protein project, primary screen (AID 1075).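 Note: score combines 667 nm spot fluorescence with signal to noise.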 Conditions: NRG1 binding, 635 nm fluorescence, higher = more signal.
In assay [7] the test system is Neuregulin-1 EGF-like domain. As to the kind of experiment: small molecules binding NRG1 EGF domain – biochemical, small-molecule microarray, 635 nm fluorescence, primary screen (AID 1081).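 Note: binding of the protein to compounds printed on small-molecule microarray slides.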 Conditions: higher = more signal.
Assay [8] can be described thus: FRG1 expression reporter modulators in myotubes – cell-based, C2C12 myotubes, firefly/Renilla luciferase, luminescence, FRG1 inhibition for FSHD, primary screen (AID 1084). Conditions: FRG1 promoter luciferase, higher = more signal, called active from +8 up or from −8 down.
The nature of assay [9]: small molecules captured by biotinylated probe aFST – biochemical, small-molecule microarray, fluorescence 635/667, stem cell growth factor project, primary screen (AID 1086).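 Note: score merges 667 nm fluorescence with signal-to-noise of each printed compound spot.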 Conditions: higher = more signal.
The nature of assay [10]: binders of probe aHhip on microarray, primary screen, stem cell growth factor project, biochemical, small-molecule microarray, fluorescence 635/667 (AID 1087).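 Note: score merges spot fluorescence at 667nm with spot signal to noise ratio.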 Conditions: higher = more signal.
Assay [11] deals with PRMT1 (protein arginine N-methyltransferase 1). As to the kind of experiment: small molecules binding arginine methyltransferase PRMT1 – biochemical, small-molecule microarray, 635 nm fluorescence, primary screen (AID 1088).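 Note: binding of Prmt1 protein to compounds spotted on small-molecule microarray slides.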 Conditions: higher = more signal.
The nature of assay [12]: growth effects on S. cerevisiae YJM789 – YJM789 clinical isolate, OD600, 24 h, basal, primary screen (AID 1089).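 Note: growth of clinical yeast isolate S. cerevisiae YJM 789 seeded 1000 cells per well; test concentration not given here.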 Conditions: higher = more signal, called active from +8 up or from −8 down.
Assay [13] can be described thus: S. pombe growth modifiers, basal conditions – strain 972, OD600, 24 h, no modulator, primary screen (AID 1090).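 Note: basal condition with compound alone and no growth modifier present; test concentration not given here.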 Conditions: S. pombe 972 growth, higher = more signal, called active from +8 up or from −8 down.
Assay [14] is described as follows: budding yeast growth modifiers under rapamycin – strain BY4716, OD600, 96 h, primary screen (AID 1091). Note: test concentration not given here. Conditions: S. cerevisiae BY4716 + rapamycin, higher = more signal, called active from +8 up or from −8 down.
Assay [15] has as its target Torsin-1A-interacting protein 2 (Homo sapiens) (UniProt Q8NFQ8). Kind of assay: small molecules binding lysate-expressed LULL1 – cell lysate, human LULL1 lysate, 635/667 nm fluorescence, primary screen (AID 1092).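 Note: probe is lysate of COS7 cells overexpressing human LULL1; score merges per-feature 667 nm fluorescence with signal-to-noise.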 Conditions: small-molecule microarray, hLULL1 lysate binding, 635 nm fluorescence; higher = more signal.
A short description of assay [16]: optical density change of DRC41 E. coli – strain DRC41, OD650, 24 h, E. coli filamentation project, primary screen (AID 1093).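 Note: MC1000 strain lacking acrAB efflux and sulA so SOS filamentation is blocked; test concentration not given here.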 Conditions: E. coli DRC41 growth, higher = more signal, called active from +8 up or from −8 down.
Assay [17] is described as follows: probe aLefty2 binding to arrayed compounds – biochemical, biotinylated probe, 635/667 nm fluorescence, primary screen (AID 1094).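 Note: score merges spot fluorescence near 667 nm with spot signal-to-noise ratio.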 Conditions: small-molecule microarray, higher = more signal.
The subject of assay [18] is Noggin (protein binding on small-molecule microarray). Kind of assay: small molecules binding Noggin protein – biochemical, 635/667 nm fluorescence, primary screen (AID 1095).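 Note: score merges 667 nm feature fluorescence with signal to noise over triplicate slides.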 Conditions: 635 nm fluorescence, higher = more signal.
For assay [19], the target named is Neurogenic locus notch homolog protein 3 (Homo sapiens) (UniProt Q9UM47). As to the kind of experiment: small molecules binding NOTCH3 protein – biochemical, 635/667 nm fluorescence, primary screen (AID 1096). Conditions: small-molecule microarray, 635 nm fluorescence, higher = more signal.
The nature of assay [20]: probe aEGFR binding to arrayed compounds – biochemical, biotinylated probe, 635/667 nm fluorescence, primary screen (AID 1097).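 Note: probe is a biotinylated anti-EGFR antibody binding compounds printed on slides; score combines fluorescence near 667 nm and signal to noise of each spot.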 Conditions: small-molecule microarray, higher = more signal.

Chain of Torsin-1A-interacting protein 2 (Homo sapiens) (Q8NFQ8 whole entry, looked up): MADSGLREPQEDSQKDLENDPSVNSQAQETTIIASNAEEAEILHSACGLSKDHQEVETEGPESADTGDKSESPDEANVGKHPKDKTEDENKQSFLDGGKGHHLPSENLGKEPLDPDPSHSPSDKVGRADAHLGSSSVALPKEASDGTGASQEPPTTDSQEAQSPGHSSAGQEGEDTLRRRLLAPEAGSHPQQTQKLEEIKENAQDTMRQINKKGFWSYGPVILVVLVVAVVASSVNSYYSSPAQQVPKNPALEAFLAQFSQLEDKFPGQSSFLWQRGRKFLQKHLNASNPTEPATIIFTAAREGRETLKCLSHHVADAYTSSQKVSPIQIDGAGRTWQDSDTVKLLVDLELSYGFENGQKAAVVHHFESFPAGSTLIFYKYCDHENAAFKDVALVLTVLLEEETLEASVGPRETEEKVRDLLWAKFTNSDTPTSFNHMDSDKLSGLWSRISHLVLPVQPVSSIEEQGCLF
Chain of Pro-neuregulin-1, membrane-bound isoform (Homo sapiens) (Q02297 whole entry, looked up, the tested form may be a part, canonical isoform): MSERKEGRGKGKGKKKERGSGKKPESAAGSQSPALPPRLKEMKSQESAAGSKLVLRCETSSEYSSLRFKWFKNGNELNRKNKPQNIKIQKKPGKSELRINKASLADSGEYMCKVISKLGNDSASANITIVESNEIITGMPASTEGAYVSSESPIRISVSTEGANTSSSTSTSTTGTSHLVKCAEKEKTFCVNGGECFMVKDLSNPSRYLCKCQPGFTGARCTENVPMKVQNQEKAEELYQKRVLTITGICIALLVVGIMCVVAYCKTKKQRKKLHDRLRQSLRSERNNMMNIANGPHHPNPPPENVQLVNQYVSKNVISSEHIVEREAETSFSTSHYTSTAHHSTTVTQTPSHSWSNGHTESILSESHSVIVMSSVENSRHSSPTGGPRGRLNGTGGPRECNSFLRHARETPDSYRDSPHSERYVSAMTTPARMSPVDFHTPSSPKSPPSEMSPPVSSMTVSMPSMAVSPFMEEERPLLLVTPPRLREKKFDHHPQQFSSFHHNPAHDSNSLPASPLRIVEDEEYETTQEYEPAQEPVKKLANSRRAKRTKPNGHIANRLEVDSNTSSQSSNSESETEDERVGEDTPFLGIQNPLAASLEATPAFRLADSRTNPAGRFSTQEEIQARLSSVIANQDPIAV
Chain of Neurogenic locus notch homolog protein 3 (Homo sapiens) (Q9UM47 whole entry, looked up): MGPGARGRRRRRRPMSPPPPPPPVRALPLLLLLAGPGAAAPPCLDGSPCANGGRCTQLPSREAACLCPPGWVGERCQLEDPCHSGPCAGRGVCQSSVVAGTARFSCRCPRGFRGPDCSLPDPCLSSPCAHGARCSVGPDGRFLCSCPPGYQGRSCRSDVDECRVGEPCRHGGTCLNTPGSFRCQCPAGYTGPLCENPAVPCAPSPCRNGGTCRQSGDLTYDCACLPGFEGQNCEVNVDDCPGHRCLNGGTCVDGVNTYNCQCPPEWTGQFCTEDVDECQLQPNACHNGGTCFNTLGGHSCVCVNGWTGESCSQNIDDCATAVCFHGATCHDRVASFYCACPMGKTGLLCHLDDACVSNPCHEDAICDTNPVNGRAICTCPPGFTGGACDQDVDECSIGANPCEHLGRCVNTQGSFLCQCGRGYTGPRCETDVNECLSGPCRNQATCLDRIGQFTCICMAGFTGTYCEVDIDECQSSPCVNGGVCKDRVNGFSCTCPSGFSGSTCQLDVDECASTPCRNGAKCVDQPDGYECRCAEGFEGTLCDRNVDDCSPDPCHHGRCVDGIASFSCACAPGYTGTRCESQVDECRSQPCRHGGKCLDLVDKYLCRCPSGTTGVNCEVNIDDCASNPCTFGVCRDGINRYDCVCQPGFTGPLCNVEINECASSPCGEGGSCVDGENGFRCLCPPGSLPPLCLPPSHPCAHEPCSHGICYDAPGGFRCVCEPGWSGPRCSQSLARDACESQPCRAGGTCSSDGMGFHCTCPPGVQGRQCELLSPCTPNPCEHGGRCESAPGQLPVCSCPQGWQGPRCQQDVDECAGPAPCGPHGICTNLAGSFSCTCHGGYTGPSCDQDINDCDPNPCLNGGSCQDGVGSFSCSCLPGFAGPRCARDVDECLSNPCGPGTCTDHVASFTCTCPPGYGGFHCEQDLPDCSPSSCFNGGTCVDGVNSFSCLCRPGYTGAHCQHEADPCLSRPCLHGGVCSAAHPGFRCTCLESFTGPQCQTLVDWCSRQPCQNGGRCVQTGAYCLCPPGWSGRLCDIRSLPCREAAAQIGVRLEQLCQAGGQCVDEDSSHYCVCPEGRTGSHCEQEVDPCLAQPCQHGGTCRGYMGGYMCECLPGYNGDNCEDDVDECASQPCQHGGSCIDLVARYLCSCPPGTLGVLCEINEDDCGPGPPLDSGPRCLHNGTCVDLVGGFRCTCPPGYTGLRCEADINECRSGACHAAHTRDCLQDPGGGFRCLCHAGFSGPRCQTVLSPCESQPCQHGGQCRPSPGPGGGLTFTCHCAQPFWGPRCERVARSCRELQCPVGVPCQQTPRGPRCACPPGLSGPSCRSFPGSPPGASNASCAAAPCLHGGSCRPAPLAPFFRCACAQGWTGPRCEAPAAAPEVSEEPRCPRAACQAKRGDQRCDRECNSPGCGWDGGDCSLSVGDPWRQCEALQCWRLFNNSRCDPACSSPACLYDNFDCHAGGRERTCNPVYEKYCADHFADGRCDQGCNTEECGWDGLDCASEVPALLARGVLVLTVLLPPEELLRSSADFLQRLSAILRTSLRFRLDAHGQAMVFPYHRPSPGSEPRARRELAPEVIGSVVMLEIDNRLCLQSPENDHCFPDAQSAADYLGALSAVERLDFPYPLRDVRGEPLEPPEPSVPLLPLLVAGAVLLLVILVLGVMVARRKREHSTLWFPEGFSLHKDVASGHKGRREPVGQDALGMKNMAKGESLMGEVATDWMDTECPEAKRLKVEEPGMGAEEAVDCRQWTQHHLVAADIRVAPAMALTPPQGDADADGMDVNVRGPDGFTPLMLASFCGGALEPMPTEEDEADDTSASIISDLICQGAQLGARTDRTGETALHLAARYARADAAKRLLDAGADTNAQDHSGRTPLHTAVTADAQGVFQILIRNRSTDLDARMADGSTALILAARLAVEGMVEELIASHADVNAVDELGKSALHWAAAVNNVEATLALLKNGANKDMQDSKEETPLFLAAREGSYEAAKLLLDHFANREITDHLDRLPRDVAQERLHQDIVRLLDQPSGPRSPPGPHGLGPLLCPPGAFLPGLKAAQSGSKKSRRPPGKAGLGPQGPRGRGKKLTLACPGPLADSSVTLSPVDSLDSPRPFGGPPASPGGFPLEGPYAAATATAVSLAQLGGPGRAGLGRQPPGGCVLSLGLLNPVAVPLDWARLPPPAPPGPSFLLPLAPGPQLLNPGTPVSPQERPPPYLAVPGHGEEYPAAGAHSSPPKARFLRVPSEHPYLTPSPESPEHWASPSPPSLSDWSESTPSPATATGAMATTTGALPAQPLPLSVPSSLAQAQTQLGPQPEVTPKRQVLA

Turning to `CCOC(=O)C[C@H]1[C@H](OC(=O)c2cc3ccccc3oc2=O)[C@@H](NC(=O)c2ccccc2)c2cc(OCCCO)ccc2N1C(=O)c1ccc2ccccc2n1`, the composite z-score in assay [1] is -0.408; in assay [2], -0.373; in assay [3], -0.0878; in [4] it was 0.8; in [5] it was 0.889; in [6], 0.0325. Further, the composite z-score in [7] was 1.18; in assay [9] it was 0.312; in [10], -0.0346; in [11], 0.258; in assay [15] it was 0.852; in [17], -0.193. Moreover, the values for the composite z-score in assay [18], in [19] and in assay [20] were 0.918, 0.662 and -0.0828, respectively. The z-score in [8] is -0.757 (inactive); in assay [12], 0.157 (inactive); in assay [13], -0.12 (inactive); in assay [14] it was 0.0284 (inactive); in assay [16], 0.368 (inactive).
As to `COC(=O)[C@H](Cc1ccccc1)N1CC2=C[C@@H](C3CC3)n3c(=O)n(C)c(=O)n3[C@H]2[C@@H]1[C@@H](O)Cc1ccccc1`, the composite z-score is -0.575 in assay [1]; 1.5 in assay [2]; 0.0066 in assay [3]; 0.369 in assay [4]; 0.319 in [5]; 0.323 in assay [6]. The composite z-score was 0.997 in assay [7]; 0.559 in assay [9]; -0.296 in assay [10]; 1.06 in assay [11]; 2.88 in [15]; -0.136 in [17]. Also, the values for the composite z-score in assay [18], in assay [19] and in [20] were 1.15, 1.02 and 0.142, respectively. Further, the z-score in assay [8] is 0.892 (inactive); in [12], -0.973 (inactive); in assay [13], -1.15 (inactive); in assay [14], 0.0538 (inactive); in assay [16] it was -0.89 (inactive).
Regarding `Cc1nc2cc(Br)ccc2c(=O)o1`, the composite z-score in assay [1] was -0.296; in assay [2], -0.185; in assay [3], -0.158; in [4], 0.497; in assay [5], 1.1; in [6] it was 0.226. Moreover, the composite z-score in assay [7] is 0.861; in assay [9], 1.04; in assay [10], 0.0383; in assay [11], 0.648; in assay [15], 1.27; in assay [17], -0.082. Also, the composite z-score is 0.198 in assay [18], 1.04 in assay [19] and 0.104 in assay [20]. Besides, the z-score was 0.845 (inactive) in [8]; -0.764 (inactive) in [12]; 0.597 (inactive) in assay [13]; -1.07 (inactive) in assay [14]; -1.07 (inactive) in assay [16].
Take `C=CCOC(=O)[C@H]1[C@@H]2C(=O)O[C@@H](c3ccccc3)[C@@H](c3ccccc3)N2[C@@H](c2ccc(OCCOC(=O)[C@H]3C[C@H]4C(=O)N[C@@H](CCCCNC(C)=O)C(=O)N4[C@H]3c3cccc(OCCO)c3)cc2)[C@]12C(=O)Nc1ccccc12`: the composite z-score is -0.0212 in assay [1]; 1 in [2]; -0.0723 in assay [3]; 0.732 in assay [4]; 0.279 in [5]; 0.786 in assay [6]. Moreover, the composite z-score is 1.11 in [7]; -0.047 in assay [9]; -0.0994 in [10]; 1.55 in assay [11]; 3.05 in [15]; -0.0865 in assay [17]. The composite z-score in assay [18] was 0.664; in [19], 0.879; in [20], -0.0996. Further, the z-score in assay [8] was 1.12 (inactive); in assay [12], 0.17 (inactive); in [13], 1.11 (inactive); in assay [14], 2.59 (inactive); in [16], 0.272 (inactive).
Consider `COC(=O)[C@@]1(Cc2ccc(OC)cc2)[C@@H]2C(=CC(=O)[C@H]2CC(=O)C(=O)N2CCCC2)CN1C(=O)c1ccccc1`, for which the composite z-score was 0.156 in assay [1]; -0.601 in assay [2]; -0.0124 in assay [3]; 0.224 in [4]; 1.6 in assay [5]; 1.02 in assay [6]. For the same compound, the composite z-score in assay [7] was 1.25; in assay [9] it was 1.1; in assay [10], 1.41; in assay [11] it was -1.55; in [15] it was 2.99; in assay [17], 0.336. Also, the composite z-score was found to be 0.0255 in [18], 0.735 in assay [19] and 0.386 in assay [20]. In addition, the z-score in assay [8] is 2.91 (inactive); in [12] it was 0.201 (inactive); in [13], 0.097 (inactive); in [14], 0.176 (inactive); in assay [16], 0.355 (inactive).
